Reference: PubChem BioAssay (Tox21)
A number with no mark means an inactive call. Results filed as inconclusive are left out. The source made the active and inactive calls. Unless noted, calls come from the whole dose curve.

Target: Androgen receptor (Homo sapiens) (UniProt P10275)
Assay: qHTS assay to identify small molecule agonists of the androgen receptor (AR) signaling pathway in the presence of an antagonist (AID 1259381); note: nearly all actives have a fitted effect of over 15% in size
Settings: MDA-kb2 MMTV-luciferase, AR agonist + nilutamide, 16 h; series mostly up to 92.4 µM; activation: at the top concentration
Procedure, shortened: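 MDA-kb2 cells carrying MMTV-luciferase (AR/GR responsive), 3,000 cells/well, co-treated with 3.0 uM nilutamide final. Compounds at 15 concentrations, 16 hr at 37C without CO2. Luciferase luminescence read after 30 min with ONE-Glo.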
% is set by controls: 0 for no effect and ±100 for the full control effect.

Chain of Androgen receptor (Homo sapiens) (P10275 whole entry, looked up): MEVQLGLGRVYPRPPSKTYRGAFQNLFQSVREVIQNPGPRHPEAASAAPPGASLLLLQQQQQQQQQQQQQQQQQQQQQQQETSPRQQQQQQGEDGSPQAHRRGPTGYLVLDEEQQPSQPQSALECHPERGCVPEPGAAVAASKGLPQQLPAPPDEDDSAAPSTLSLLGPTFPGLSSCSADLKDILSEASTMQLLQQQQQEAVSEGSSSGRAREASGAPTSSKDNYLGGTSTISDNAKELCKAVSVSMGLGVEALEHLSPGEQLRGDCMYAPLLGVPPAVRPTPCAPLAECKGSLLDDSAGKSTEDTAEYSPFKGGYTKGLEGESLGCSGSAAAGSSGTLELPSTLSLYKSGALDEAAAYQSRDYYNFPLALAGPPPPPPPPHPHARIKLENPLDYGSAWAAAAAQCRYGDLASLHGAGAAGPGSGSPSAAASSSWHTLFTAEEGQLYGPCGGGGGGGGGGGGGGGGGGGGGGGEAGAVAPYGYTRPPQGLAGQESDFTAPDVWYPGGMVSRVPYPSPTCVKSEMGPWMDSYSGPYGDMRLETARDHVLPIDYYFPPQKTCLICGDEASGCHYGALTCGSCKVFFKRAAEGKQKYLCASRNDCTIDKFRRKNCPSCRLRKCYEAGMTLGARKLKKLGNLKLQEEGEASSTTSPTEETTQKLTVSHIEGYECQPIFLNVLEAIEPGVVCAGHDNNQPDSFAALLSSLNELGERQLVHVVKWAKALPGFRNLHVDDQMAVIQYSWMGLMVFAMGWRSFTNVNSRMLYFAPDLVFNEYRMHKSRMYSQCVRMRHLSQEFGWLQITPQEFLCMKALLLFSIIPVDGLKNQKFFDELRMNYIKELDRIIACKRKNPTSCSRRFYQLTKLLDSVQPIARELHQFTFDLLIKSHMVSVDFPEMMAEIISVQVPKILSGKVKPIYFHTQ

Going from `NCc1cccc(C2CCN(C(=O)c3ccc(C#Cc4ccccc4F)o3)CC2)c1` to `O=S(=O)(c1ccc(OCc2ccccc2)cc1)c1ccccc1O`, the “activation” value falls from -1.79% to -11.3%.

First: Nc1ccc(Cl)c([N+](=O)[O-])c1
Second: CCOC(=O)C1=NN(c2ccc(Cl)cc2Cl)C(C)(C(=O)OCC)C1 (centres undefined)
The “activation” value of the first is higher: 8.81% for the first, -3.24% for the second.

In the case of `C=CCc1cc(S(=O)(=O)c2ccc(O)c(CC=C)c2)ccc1O`, the “activation” value is reported as -8.31%.

In the case of `CC(C)(C)C1=CC(=O)C(C(C)(C)C)=CC1=O`, the “activation” value is reported as -3.63% [at 42.5 µM].

Tested on: not listed separately
Assay: qHTS assay to identify small molecule antagonists of the estrogen receptor beta (ER-beta) signaling pathway - cell viability counter screen (AID 1259382; active = well fitted cell-killing curve with a large enough effect in the repeat runs; note: nearly all actives have a fitted effect of over 55% in size; note: potency is the fitted concentration of half-maximal effect;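 for activity change, negative = cytotoxicity: HEK293T cells carrying ER-beta-UAS-bla reporter stimulated with estradiol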)
Settings: ER-beta-UAS-bla HEK293T viability, CellTiter-Glo luminescence, 16 h; series mostly up to 92.4 µM; activity change, negative = cytotoxicity: at the top concentration
Procedure, shortened: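 ER-beta-UAS-bla HEK293T cells in 2% charcoal-stripped FBS medium, treated with compound plus 1 nM 17-beta-estradiol for 16 h at 37C. Viability read by CellTiter-Glo luminescence after 30 min at room temperature in the same wells.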

For `NCc1cccc(C2CCN(C(=O)c3ccc(C#Cc4ccccc4F)o3)CC2)c1`, the Potency was 61.1 µM (active).

Compared with `CCN(CC)c1ccc(C=O)c(O)c1`, `CCN(CC)c1ccc(C=O)cc1` is lower in “activity change, negative = cytotoxicity” value: -14.3% for the first, -19.6% for the second.

Compared with `CC(C)c1ccc2sc3ccccc3c(=O)c2c1`, `O=C(Nc1ccccc1)c1cc(Cl)ccc1O` is lower in “activity change, negative = cytotoxicity” value: -14.8% for the first, -25.5% for the second.

Going from `O=C(N[C@H](CO)[C@H](O)c1ccc([N+](=O)[O-])cc1)C(Cl)Cl` to `CCOc1ccc([N+](=O)[O-])cc1`, the “activity change, negative = cytotoxicity” value falls from 0.997% to -13%.

Compared with `Nc1ccc(Oc2cccc(Oc3ccc(N)cc3)c2)cc1`, `c1ccc(C[P+](c2ccccc2)(c2ccccc2)c2ccccc2)cc1` is higher in “activity change, negative = cytotoxicity” value: -11.6% for the first, 2% for the second.

Compared with `O=C1CCCCCCCCCCCCCC1`, `O=C1CCC/C=C\CCCCCCCCCC1` is lower in “activity change, negative = cytotoxicity” value: 2.25% for the first, -5.2% for the second.

Going from `CCCCCCCC/C=C\CCCCCCCC(=O)N(CCO)CCO` to `CCCC(=O)c1cc(O)c(O)cc1O`, the “activity change, negative = cytotoxicity” value rises from -21.4% to -4.21%.

Going from `CCOC(=O)C1=NN(c2ccc(Cl)cc2Cl)C(C)(C(=O)OCC)C1` (centres undefined) to `Oc1ccc(Cl)cc1C1CCCC1`, the “activity change, negative = cytotoxicity” value falls from -10.6% to -16%.

With `C1=CCCC1` the “activity change, negative = cytotoxicity” value was 0.391%.

In the case of `CC(C)(C)C1=CC(=O)C(C(C)(C)C)=CC1=O`, the “activity change, negative = cytotoxicity” value is reported as -19.9% [at 42.5 µM].

Target: Estrogen receptor (Homo sapiens) (UniProt P03372)
Sequence (P03372 whole entry, looked up): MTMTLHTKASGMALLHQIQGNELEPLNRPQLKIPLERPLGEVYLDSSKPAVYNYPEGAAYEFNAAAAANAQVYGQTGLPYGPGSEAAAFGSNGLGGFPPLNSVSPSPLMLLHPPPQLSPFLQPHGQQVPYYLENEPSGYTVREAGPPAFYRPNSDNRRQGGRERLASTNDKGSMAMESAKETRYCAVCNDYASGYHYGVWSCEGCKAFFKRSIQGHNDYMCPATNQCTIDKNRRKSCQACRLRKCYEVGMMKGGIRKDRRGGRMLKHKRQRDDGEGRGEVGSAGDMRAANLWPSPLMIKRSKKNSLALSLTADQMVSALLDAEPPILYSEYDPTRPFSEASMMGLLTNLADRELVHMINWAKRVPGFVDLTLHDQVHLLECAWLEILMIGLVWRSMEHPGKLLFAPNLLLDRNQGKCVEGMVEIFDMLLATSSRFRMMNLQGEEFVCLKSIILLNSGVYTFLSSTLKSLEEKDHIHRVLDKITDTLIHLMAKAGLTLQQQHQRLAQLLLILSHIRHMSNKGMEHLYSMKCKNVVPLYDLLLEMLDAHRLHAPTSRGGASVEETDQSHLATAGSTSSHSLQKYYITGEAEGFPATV
Assay: qHTS assay to identify small molecule agonists of the estrogen receptor alpha (ER-alpha) signaling pathway in the presence of an antagonist (AID 1259383); note: nearly all actives have a fitted effect of over 15% in size; note: potency is the fitted concentration of half-maximal effect; for activation: top concentration of the series differs between compounds
Settings: VM7Luc4E2 cells, ERE-luciferase, +ICI-182,780, 22 h; series mostly up to 92.4 µM; activation: at the top concentration
Procedure, shortened: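 VM7Luc4E2 cells express endogenous full-length ER-alpha with an ERE-luciferase reporter and were hormone-deprived for 5 days. Compounds at 15 concentrations were added with 10.0nM ICI-182,780 for 22hr at 37C. Luminescence was read with ONE-Glo.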

Going from `CC(C)(C)c1ccc(OC2CCCCC2O)cc1` (centres undefined) to `COc1cccc(-c2ccc(/C=C\CN3CCCCCC3)cc2Cl)c1`, the “activation” value falls from 9.77% to 0.0409%.

First: NCc1cccc(C2CCN(C(=O)c3ccc(C#Cc4ccccc4F)o3)CC2)c1
Second: O=S(=O)(c1ccc(OCc2ccccc2)cc1)c1ccccc1O
The “activation” value of the first is higher: 7.14% for the first, -10.8% for the second.

Going from `CCN(CC)c1ccc(C=O)c(O)c1` to `CCN(CC)c1ccc(C=O)cc1`, the “activation” value falls from 2.99% to 0.668%.

Going from `CC(Cc1ccc(O)c(O)c1)C(C)Cc1ccc(O)c(O)c1` (centres undefined) to `C=CCc1cc(S(=O)(=O)c2ccc(O)c(CC=C)c2)ccc1O`, the “activation” value falls from 0.367% to -1.37%.

Going from `O=C(N[C@H](CO)[C@H](O)c1ccc([N+](=O)[O-])cc1)C(Cl)Cl` to `O=C(Nc1ccccc1)c1cc(Cl)ccc1O`, the “activation” value falls from 1.49% to -4.8%.

Going from `C=Cc1ccc(O)c(OC)c1` to `CCCCCc1ccc(O)cc1`, the “activation” value rises from 0.12% to 6.81%.

First: Nc1ccc(Oc2cccc(Oc3ccc(N)cc3)c2)cc1
Second: c1ccc(C[P+](c2ccccc2)(c2ccccc2)c2ccccc2)cc1
The “activation” value of the first is higher: -14.8% for the first, -15.8% for the second.

Compared with `O=C1CCCCCCCCCCCCCC1`, `C1=CCCC1` is lower in “activation” value: -0.057% for the first, -2.04% for the second.

First: CCCCCCCC/C=C\CCCCCCCC(=O)N(CCO)CCO
Second: CCCCCCCCCC[N+](C)(CCCCCCCCCC)CCC[Si](OC)(OC)OC
The “activation” value of the first is lower: -0.509% for the first, 0.0876% for the second.

Going from `CCOC(=O)C1=NN(c2ccc(Cl)cc2Cl)C(C)(C(=O)OCC)C1` (centres undefined) to `c1ccc2occc2c1`, the “activation” value falls from -0.756% to -2.37%.

With `CC(C)=NNC(N)=S` the “activation” value was -0.826%.

Compared with `CN(C/C=C/c1ccccc1)Cc1cccc2ccccc12`, `C/C(=C\c1ccc(C(=O)O)cc1)c1ccc2c(c1)C(C)(C)CCC2(C)C` is lower in “activation” value: -2.22% [at 42.5 µM] for the first, -5.11% [at 42.5 µM] for the second.

For `CC(C)c1ccc2sc3ccccc3c(=O)c2c1`, the Potency was 1.37 µM (active).
In the case of `CCCOC(=O)c1ccc(O)cc1`, the Potency is reported as 47.5 µM (active).
In the case of `CCOc1ccc([N+](=O)[O-])cc1`, the Potency is reported as 24.7 µM (active).

Tested on: not listed separately
Assay: qHTS assay to identify small molecule agonists or antagonists of the thyroid stimulating hormone receptor (TSHR) signaling pathway - wild type cell line counter screen (AID 1259384)
Settings: HEK293 wild type, cAMP HTRF counter-screen; series mostly up to 92.4 µM; cAMP activity change: at the top concentration
Procedure, shortened: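 Wild-type Hek293 cells, 800/well, 18 h at 37C, then compound with Ro20-1724 for 30 min RT. cAMP by HTRF (cAMP-d2/anti-cAMP cryptate), 1 h RT, fluorescence read. 15 concentrations, triplicates.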

Going from `CC(C)(C)c1ccc(OC2CCCCC2O)cc1` (centres undefined) to `Oc1ccc(Cl)cc1C1CCCC1`, the “cAMP activity change” value rises from -1.93% to -0.0079%.

Going from `c1ccc(-c2nc3ccccc3[nH]2)cc1` to `O=S(=O)(c1ccc(OCc2ccccc2)cc1)c1ccccc1O`, the “cAMP activity change” value falls from 2.73% to 1.84%.

Compared with `CC(Cc1ccc(O)c(O)c1)C(C)Cc1ccc(O)c(O)c1` (centres undefined), `C=CCc1cc(S(=O)(=O)c2ccc(O)c(CC=C)c2)ccc1O` is higher in “cAMP activity change” value: -0.0472% for the first, 3.56% for the second.

Compared with `CCN(CC)c1ccc(C=O)cc1`, `CCCOC(=O)c1ccc(O)cc1` is lower in “cAMP activity change” value: 2.93% for the first, -6.72% for the second.

Compared with `O=C(N[C@H](CO)[C@H](O)c1ccc([N+](=O)[O-])cc1)C(Cl)Cl`, `O=C(Nc1ccccc1)c1cc(Cl)ccc1O` is higher in “cAMP activity change” value: -4.12% for the first, 0.236% for the second.

First: C=Cc1ccc(O)c(OC)c1
Second: COc1cccc(-c2ccc(/C=C\CN3CCCCCC3)cc2Cl)c1
The “cAMP activity change” value of the first is lower: 6.48% for the first, 8.08% for the second.

Compared with `CC(C)(c1ccc(Oc2ccc(N)cc2)cc1)c1ccc(Oc2ccc(N)cc2)cc1`, `c1ccc(C[P+](c2ccccc2)(c2ccccc2)c2ccccc2)cc1` is higher in “cAMP activity change” value: -2.09% for the first, -0.766% for the second.

Going from `CCOC(=O)C1=NN(c2ccc(Cl)cc2Cl)C(C)(C(=O)OCC)C1` (centres undefined) to `c1ccc2occc2c1`, the “cAMP activity change” value rises from 0.0383% to 7.68%.

With `C1=CCCC1` the “cAMP activity change” value was 3.04%.

In the case of `CN(C/C=C/c1ccccc1)Cc1cccc2ccccc12`, the “cAMP activity change” value is reported as 0.827% [at 42.5 µM, stronger effect = higher value].
For `CC(C)(C)C1=CC(=O)C(C(C)(C)C)=CC1=O`, the “cAMP activity change” value was 6.8% [at 42.5 µM, stronger effect = higher value].
With `C/C(=C\c1ccc(C(=O)O)cc1)c1ccc2c(c1)C(C)(C)CCC2(C)C` the “cAMP activity change” value was -0.447% [at 42.5 µM, stronger effect = higher value].
